Compounds without any hit were thinned out: in the full panel of roughly 83,000, 20% have a hit.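 Interpretation: 100, growth as untreated; towards 0, rising growth inhibition; 0, no net growth; 0 to -100, cell death. Compounds scoring below 10 were considered active.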 Unmarked numbers belong to inactive results. Active and inactive are the calls of the source.
Key:
Assay in all cases: NCI-60 one-dose screen, 48 h (100 = growth as untreated, 0 = no growth, -100 = all killed)
Conditions in all cases: 10 µM unless noted
RPMI-8226 leukemia = test system: RPMI-8226 leukemia
OVCAR-8 ovarian = test system: OVCAR-8 ovarian
OVCAR-5 ovarian = test system: OVCAR-5 ovarian
OVCAR-4 ovarian = test system: OVCAR-4 ovarian
SK-OV-3 ovarian = test system: SK-OV-3 ovarian
IGROV1 ovarian = test system: IGROV1 ovarian
OVCAR-3 ovarian = test system: OVCAR-3 ovarian
HS 578T breast = test system: HS 578T breast
NCI/ADR-RES ovarian = test system: NCI/ADR-RES ovarian
SR leukemia = test system: SR leukemia

Row | Structure (SMILES) | growth (RPMI-8226 leukemia) | growth (OVCAR-8 ovarian) | growth (OVCAR-5 ovarian) | growth (OVCAR-4 ovarian) | growth (SK-OV-3 ovarian) | growth (IGROV1 ovarian) | growth (OVCAR-3 ovarian) | growth (HS 578T breast) | growth (NCI/ADR-RES ovarian) | growth (SR leukemia) [%]
1 | CSc1ccccc1C#C/C=C\C#Cc1ccccc1N1CCCCC1=O | 64.3% | 103% | 96.7% | 102% | 109% | -29.6% (active) | 97.6% | -20.4% (active) | 102% | 
2 | COc1ccc(/C(=N/O)c2cc(OC)c(OC)c(OC)c2)c(OC)c1N | 32% | 40.7% | 71.9% | 50% | 35.7% | 55% | 1.89% (active) | 8.77% (active) | 31% | 
3 | CC1Cc2c(N(C)C)ncnc2N(C)c2ccc(O)cc21 (configuration not stated) | 82.9% | 103% | 99.4% | 84.6% | 86% | 93.6% | 88.8% | 76.2% | 84.2% | 
4 | CCN(CC)CCCC(C)N=c1cc(Nc2cc(=NC(C)CCCN(CC)CC)c3cc(OC)ccc3o2)oc2ccc(OC)cc12 (configuration not stated) | -38.3% (active) | -1.52% (active) | -28.3% (active) | -48.8% (active) | 7.55% (active) | -5.22% (active) | -20.8% (active) | 27.5% | 3.48% (active) | 
5 | Cc1ccc(Nc2ncnc3c2sc2ncccc23)cc1 | 105% | 98.1% | 101% | 109% | 101% | 105% | 109% | 102% | 98.8% | 
6 | Nc1c(C(=O)Nc2c(Cl)cccc2Cl)sc2nc3c(cc12)CCCCC3 |  | 51.8% | 79.8% |  | 56.6% | 73% | 52.8% | 59% | 53.5% | 16.7
7 | COc1ccc(/C(=N\O)c2cc(OC)c(OC)c(OC)c2)c(OC)c1N | 24.2% | 18% | 47.8% | 42.9% | 43% | 46.1% | -25.1% (active) | 7.51% (active) | 18.2% | 
8 | COc1ccc(/C=N/NC(=O)Cn2c(Cc3cccc4ccccc34)nc3ccccc32)cc1 | 88.3% | 93.7% | 96% | 104% | 106% | 108% | 101% | 95.8% | 93.6% | 
9 | COc1cc(/C=C2\C=C(c3ccc(F)cc3)N(Cc3ccccc3)C2=O)cc(OC)c1OC | 50.7% | 48.8% | 89.6% | 51% | 99.3% | 84.4% | 70.3% | 87.1% | 62.1% | 
10 | COc1ccc(OC)c(NC(=O)c2cc(S(=O)(=O)N3CCc4ccccc43)ccc2OC)c1 | 82.6% | 75.5% | 89.8% | 94.2% | 92.6% | -39.9% (active) | 112% | -43.4% (active) | 94.3% | 
11 | Nc1c(C(=O)Nc2ccccc2)sc2nc3c(cc12)CN(Cc1ccccc1)CC3 |  |  | 78.5% | -14.7% (active) | 39.2% | 77.9% | 56.6% | 11.1% | 71% | 55.6
12 | CCN1C(=O)N[C@H]2[C@@H]3NC(=O)c4ccc(Cl)n4[C@@H]3C[C@]21O | -21.2% (active) | 1.27% (active) | 24.5% | 3.02% (active) | 28.6% | 1.44% (active) | 2.22% (active) | -10.9% (active) | 76.4% | 
13 | COc1cc2c(cc1OC)C1(C)N(CC2)C(=O)OC1(C)C (configuration not stated) | 105% | 98.4% | 107% | 99.5% | 107% | 109% | 114% | 98.1% | 105% | 
14 | Cc1ccc(OCCn2c(C)nn(-c3ccc(Cl)cc3)c2=O)cc1 | 97.1% | 109% | 113% | 98.9% | 113% | 112% | 124% | 89.6% | 103% | 
15 | CC/C(=C(\c1ccc(O)cc1)c1ccc(OCCN(C)CCN(C)C(=O)CCC(=O)c2c(C)[nH]c(/C=C3\N=C(c4ccc[nH]4)C=C3OC)c2C)cc1)c1ccccc1 |  | 89.9% | 99.6% |  | 111% | 81.6% | 89.1% | 83.6% | 79.8% | 58.6
